# Data reported in PubChem BioAssay (Tox21).
# Where “and” joins values, the source holds several entries; their conditions need not be identical. Identical values can stand only once. A number with no mark means an inactive call. Inconclusive results are not listed. A call without a number means that no potency is given here. Calls of active or inactive are those of the source. Unless noted, calls come from the whole dose curve; as a rule, active = well fitted curve in the direction sought with a large enough effect in the repeat runs; inconclusive = weak or mixed curves; inactive = no such curve, though single readings can be large; an effect the other way counts as inactive or inconclusive.
# What was measured:
# [1] = qHTS assay to identify small molecule agonists of the hypoxia (HIF-1) signaling pathway - cell viability counter screen (AID 1224844; calls by dose curve; note: nearly all actives have a fitted effect of over 50% in size; note: potency is the fitted concentration of half-maximal effect)
# How it was run: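 HRE-bla ME-180 cells, 2,000/well in 0.5% dialyzed FBS medium, treated 17 h at 37C with compounds. Viability read in the same wells as the bla reporter, by CellTiter-Glo luminescence after 30 min at room temperature.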
# [2] = qHTS assay to identify small molecule agonists of H2AX (AID 1224845; active = well fitted activation curve with a large enough effect in the signal ratio in the repeat runs, not every such curve was filed as active; the % refers to the signal ratio)
# How it was run: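 Phospho-H2AX Ser139 measured by HTRF (ex 320 nm; em 665 and 620 nm) after 24 hr antibody incubation. Compounds, 15 concentrations, 0.76% DMSO, were applied to CHO-K1 cells for 3hr at 37C before lysis.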
# [3] = qHTS RealTime-Glo MT Cell Viability Assay in HepG2 cells - 24 hour (AID 1224867); note: nearly all actives have a fitted effect of over 50% in size; note: potency is the fitted concentration of half-maximal effect
# How it was run: (§1)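 Cell number in HepG2 cultures estimated from NanoLuc luminescence generated by metabolic reduction of a prosubstrate by living cells. The homogeneous, nonlytic format allowed repeated reads at 0, 8, 16, 24, 32 and 40 h of compound exposure.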
# [4] = A CellTox Green Cytotoxicity Assay to monitor cytotoxicity in HEK293 cells - 0 hour (AID 1224869); note: nearly all actives have a fitted effect of over 50% in size
# How it was run: (§2)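 HEK293 cells, 600/well, were preincubated 5 hours and then exposed to compounds at 37 C for up to 40 hours. A cell-impermeant cyanine dye staining dead-cell DNA was read by fluorescence at 0, 8, 16, 24, 32 and 40 h time points.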
# [5] = qHTS RealTime-Glo MT Cell Viability Assay in HepG2 cells - 40 hour (AID 1224870); note: nearly all actives have a fitted effect of over 50% in size; note: potency is the fitted concentration of half-maximal effect
# How it was run: (§3)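 Real-time viability: cells seeded at 600 per well together with NanoLuc and cell-permeant prosubstrate, compounds added after 5 h incubation. Luminescence tracked at 0, 8, 16, 24, 32 and 40 h of exposure.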
# [6] = A CellTox Green Cytotoxicity Assay to monitor cytotoxicity in HEK293 cells - 40 hour (AID 1224871); note: nearly all actives have a fitted effect of over 45% in size; note: potency is the fitted concentration of half-maximal effect
# How it was run: as §2
# [7] = A CellTox Green Cytotoxicity Assay to monitor cytotoxicity in HEK293 cells - 24 hour (AID 1224875); note: nearly all actives have a fitted effect of over 45% in size; note: potency is the fitted concentration of half-maximal effect
# How it was run: as §2
# [8] = qHTS RealTime-Glo MT Cell Viability Assay in HepG2 cells - 32 hour (AID 1224877); note: nearly all actives have a fitted effect of over 55% in size; note: potency is the fitted concentration of half-maximal effect
# How it was run: as §1
# [9] = A CellTox Green Cytotoxicity Assay to monitor cytotoxicity in HepG2 cells - 24 hour (AID 1224878); note: nearly all actives have a fitted effect of over 45% in size; note: potency is the fitted concentration of half-maximal effect
# How it was run: (§4)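 HepG2 cells, 600/well, preincubated 5 h with CellTox Green dye, then exposed to Tox21 compounds in DMSO at 37 C for up to 40 h. Dead-cell DNA fluorescence read at the indicated time point.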
# [10] = A CellTox Green Cytotoxicity Assay to monitor cytotoxicity in HepG2 cells - 40 hour (AID 1224879); note: nearly all actives have a fitted effect of over 40% in size; note: potency is the fitted concentration of half-maximal effect
# How it was run: as §4
# [11] = qHTS RealTime-Glo MT Cell Viability Assay in HEK293 cells - 0 hour (AID 1224880); note: top concentration of the series differs between compounds; nearly all actives have a fitted effect of over 45% in size
# How it was run: (§5)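 600 cells/well were plated with the nonlytic NanoLuc/prosubstrate reagent, pre-incubated 5 h, then given 23 nL of compound in DMSO. Incubation at 37 C for 40 h, with luminescence from viable-cell-reduced substrate read repeatedly from 0 h.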
# [12] = qHTS assay to identify small molecule agonists of H2AX - cell viability counter screen (AID 1224847; calls by dose curve; note: nearly all actives have a fitted effect of over 30% in size; note: potency is the fitted concentration of half-maximal effect)
# How it was run: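 Cytotoxicity counter screen in wild-type CHO-K1 cells: a 3 hr compound treatment at 37C across 15 concentrations, followed by CellTiter-Glo luminescence to gauge viable cells.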
# [13] = qHTS assay to identify small molecule antagonists of the estrogen related receptor (ERR) signaling pathway from Tox21 library (AID 1224848); note: nearly all actives have a fitted effect of over 50% in size; note: potency is the fitted concentration of half-maximal effect
# How it was run: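 Reading was by luminescence 30 min after ONE-Glo addition. Before that, ERR cells at 2,000 per well had rested 6 h at 37 C/5% CO2 and then received pin-tooled compounds in DMSO for 18 h at 37 C.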
# [14] = qHTS assay to identify small molecule agonists of the estrogen related receptor (ERR) signaling pathway from Tox21 library (AID 1224849; calls by dose curve; note: nearly all actives have a fitted effect of over 15% in size); conditions: ERR reporter cell line, ONE-Glo luciferase, 18 h; at 92.4 µM (top of the series) unless noted
# How it was run: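 ERR reporter cells (NTP line) pre-incubated 6 hours at 37 C, then exposed to compounds for 18 hours at 37 C. ONE-Glo luciferase luminescence was read after 30 minutes at room temperature.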
# [15] = qHTS RealTime-Glo MT Cell Viability Assay in HEK293 cells - 32 hour (AID 1224868); note: nearly all actives have a fitted effect of over 50% in size; note: potency is the fitted concentration of half-maximal effect
# How it was run: (§6)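 Homogeneous bioluminescent viability format in HEK293 cells (600 cells/well). Following 5 h at 37 C/5% CO2, 23 nL compound was pintooled; the signal was measured repeatedly during 40 h incubation.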
# [16] = qHTS RealTime-Glo MT Cell Viability Assay in HEK293 cells - 16 hour (AID 1224872); note: nearly all actives have a fitted effect of over 50% in size; note: potency is the fitted concentration of half-maximal effect
# How it was run: as §6
# [17] = qHTS RealTime-Glo MT Cell Viability Assay in HepG2 cells - 8 hour (AID 1224873); note: nearly all actives have a fitted effect of over 55% in size; note: potency is the fitted concentration of half-maximal effect
# How it was run: as §3
# [18] = qHTS RealTime-Glo MT Cell Viability Assay in HEK293 cells - 40 hour (AID 1224874); conditions: RealTime-Glo luminescence; max response: stronger effect = lower value; note: nearly all actives have a fitted effect of over 50% in size; note: potency is the fitted concentration of half-maximal effect
# How it was run: as §5
# [19] = A CellTox Green Cytotoxicity Assay to monitor cytotoxicity in HepG2 cells - 16 hour (AID 1224876); note: nearly all actives have a fitted effect of over 45% in size; note: potency is the fitted concentration of half-maximal effect
# How it was run: as §4
# [20] = qHTS assay to identify small molecule agonists of the hypoxia (HIF-1) signaling pathway (AID 1224846; active = well fitted activation curve with a large enough effect in the signal ratio in the repeat runs, not every such curve was filed as active; the % refers to the signal ratio)
# How it was run: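 HRE-bla ME-180 beta-lactamase reporter cells in medium with 0.5% dialyzed FBS, pre-incubated 5 h then exposed to compounds 17 h at 37C, 5% CO2; reporter induction read with CCF4-AM FRET substrate.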
compound,measurement,setting,value
CC1(C)[C@H](/C=C2\CCSC2=O)[C@@H]1C(=O)OCc1coc(Cc2ccccc2)c1,Potency,[1],inactive
same,Potency,[2],inactive
same,Potency,[3],inactive
same,Potency,[4],inactive
same,Potency,[5],inactive
same,Potency,[6],inactive
same,Potency,[7],inactive
same,Potency,[8],inactive
same,Potency,[9],inactive
same,Potency,[10],inactive
same,Potency,[11],inactive
C=CC(=O)[O][Sn]([CH2]CCC)([CH2]CCC)[CH2]CCC,Potency,[1],0.977 µM (active)
same,Potency,[12],1.42 µM (active)
same,Potency,[13],1.37 µM (active)
same,"activity change, positive = activation",[14],-66.8%
same,Potency,[3],0.436 µM (active)
same,Potency,[15],0.389 µM (active)
same,Potency,[4],inactive
same,Potency,[5],0.389 µM (active)
same,Potency,[6],871 nM (active)
same,Potency,[16],0.549 µM (active)
same,Potency,[17],977 nM (active)
same,Potency,[18],389 nM (active)
same,Potency,[7],7.76 µM (active)
same,Potency,[19],0.616 µM (active)
same,Potency,[8],0.389 µM (active)
same,Potency,[9],0.692 µM (active)
same,Potency,[10],0.549 µM (active)
O=C(O)[C@H](O)[C@@H](O)C(=O)O,Potency,[1],inactive
same,Potency,[2],inactive
same,Potency,[3],inactive
same,Potency,[15],inactive
same,Potency,[4],inactive
same,Potency,[5],inactive
same,Potency,[6],inactive
same,Potency,[16],inactive
same,Potency,[17],inactive
same,max response,[18],5.57%
same,Potency,[7],inactive
same,Potency,[19],inactive
same,Potency,[8],inactive
same,Potency,[9],inactive
same,Potency,[10],inactive
same,Potency,[11],inactive
CC(C)[C@@H](Nc1ccc(C(F)(F)F)cc1Cl)C(=O)OC(C#N)c1cccc(Oc2ccccc2)c1 (some centres undefined),Potency,[1],inactive
same,Potency,[2],inactive
same,Potency,[3],inactive
same,Potency,[15],inactive
same,Potency,[4],inactive
same,Potency,[5],inactive
same,Potency,[6],inactive
same,max response,[18],-6.7%
same,Potency,[7],inactive
same,Potency,[8],inactive
same,Potency,[9],inactive
same,Potency,[10],inactive
same,Potency,[11],inactive
C[C@]12Cc3cn[nH]c3C[C@@H]1CC[C@@H]1[C@@H]2CC[C@@]2(C)[C@H]1CC[C@]2(C)O,Potency,[1],8.49 µM (active)
same,Potency,[2],inactive
same,"activity change, positive = activation",[14],-42.2% [at 42.5 µM]
same,Potency,[3],inactive
same,Potency,[4],inactive
same,Potency,[5],inactive
same,Potency,[6],inactive
same,Potency,[17],inactive
same,Potency,[7],inactive
same,Potency,[19],inactive
same,Potency,[8],inactive
same,Potency,[11],inactive
O=[N+]([O-])C(Br)Br,Potency,[1],43.7 µM (active)
same,Potency,[2],inactive
same,"activity change, positive = activation",[14],5.44%
same,Potency,[3],inactive
same,Potency,[15],55 µM (active)
same,Potency,[4],inactive
same,Potency,[16],55 µM (active)
same,Potency,[17],inactive
same,Potency,[19],inactive
same,Potency,[8],inactive
same,Potency,[9],inactive
same,Potency,[11],inactive
c1ccc(N=NNc2ccccc2)cc1,Potency,[1],inactive
same,Potency,[20],inactive
same,Potency,[12],92.9 µM (active) and 101 µM (active)
same,Potency,[3],inactive
same,Potency,[15],inactive
same,Potency,[4],inactive
same,Potency,[5],inactive
same,Potency,[6],45.2 µM (active) and 43.6 µM (active)
same,Potency,[16],inactive
same,Potency,[7],50.7 µM (active)
same,Potency,[8],inactive
same,Potency,[10],49 µM (active)
same,Potency,[11],inactive
O.O.O.O.O.O.O.O=S(=O)([O-])[O-].[Co+2],Potency,[1],inactive
same,Potency,[2],inactive
same,Potency,[12],inactive
same,Potency,[3],inactive
same,Potency,[15],inactive
same,Potency,[4],inactive
same,Potency,[5],inactive
same,Potency,[6],inactive
same,Potency,[16],inactive
same,max response,[18],0.267%
same,Potency,[7],inactive
same,Potency,[8],inactive
same,Potency,[9],inactive
same,Potency,[10],inactive
N#Cc1c[nH]cc1-c1cccc2c1OC(F)(F)O2,Potency,[1],inactive
same,Potency,[2],inactive
same,Potency,[3],inactive
same,Potency,[15],6.92 µM (active)
same,Potency,[4],inactive
same,Potency,[5],inactive
same,Potency,[6],inactive
same,Potency,[17],inactive
same,Potency,[7],inactive
same,Potency,[8],inactive
same,Potency,[9],inactive
same,Potency,[10],13.8 µM (active)
same,Potency,[11],inactive
O=[N+]([O-])c1ccc(CCl)cc1,Potency,[2],inactive
same,Potency,[20],inactive
same,Potency,[12],inactive
same,Potency,[13],inactive
same,Potency,[3],inactive
same,Potency,[4],inactive
same,Potency,[5],inactive
same,Potency,[6],inactive
same,Potency,[16],inactive
same,Potency,[17],inactive
same,Potency,[7],inactive
same,Potency,[19],inactive
same,Potency,[8],inactive
same,Potency,[9],inactive
same,Potency,[10],inactive
N#CC(C#N)=NNc1cccc(Cl)c1,Potency,[1],3.09 µM (active)
same,Potency,[13],0.77 µM (active)
same,"activity change, positive = activation",[14],-57.7%
same,Potency,[3],19.5 µM (active)
same,Potency,[15],4.9 µM (active)
same,Potency,[4],inactive
same,Potency,[5],19.5 µM (active)
same,Potency,[6],49000 nM (active)
same,Potency,[17],inactive
same,Potency,[7],inactive
same,Potency,[8],21.9 µM (active)
same,Potency,[9],24.5 µM (active)
same,Potency,[10],12.3 µM (active)
O=C1C(Cl)=C(Cl)C(=O)C(Cl)=C1Cl,Potency,[1],54.8 µM (active) and 38.9 µM (active)
same,Potency,[13],24.3 µM (active)
same,Potency,[15],24.5 µM (active) and 19.5 µM (active)
same,Potency,[4],inactive
same,Potency,[6],17.3 µM (active) and 19.5 µM (active)
same,Potency,[16],27.4 µM (active)
same,Potency,[17],43.5 µM (active) and 21.9 µM (active)
same,Potency,[7],21.8 µM (active) and 24.5 µM (active)
same,Potency,[9],24.5 µM (active) and 17.4 µM (active)
same,Potency,[10],21.8 µM (active) and 17.4 µM (active)
ClC1=C(Cl)[C@]2(Cl)[C@H]3[C@H]([C@@H]4C=C[C@H]3C4)[C@@]1(Cl)C2(Cl)Cl,Potency,[1],43.6 µM (active)
same,Potency,[12],89.8 µM (active)
same,Potency,[3],54.9 µM (active)
same,Potency,[15],48.9 µM (active) and 49 µM (active)
same,Potency,[4],inactive
same,Potency,[5],inactive
same,Potency,[6],54.9 µM (active) and 49 µM (active)
same,Potency,[16],43.6 µM (active) and 38.9 µM (active)
same,Potency,[17],49000 nM (active)
same,Potency,[18],48.9 µM (active) and 43.6 µM (active)
same,Potency,[7],48.9 µM (active) and 49 µM (active)
same,Potency,[19],54.9 µM (active)
same,Potency,[9],54.9 µM (active)
same,Potency,[10],54.9 µM (active)
same,Potency,[11],inactive
